A short description of assay [1]: binders of probe aFSTL3 on microarray, primary screen, stem cell growth factor project, biochemical, small-molecule microarray, fluorescence 635/667 (AID 1064).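 Also: measures binding of the biotinylated anti-FSTL3 antibody to printed compounds.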 Conditions: higher = more signal.
The nature of assay [2]: binders from COS7 lysate, DM2A8 probe, primary screen, torsin A project, cell lysate, small-molecule microarray, fluorescence 635/667 (AID 1065). Conditions: higher = more signal, COS7 lysate expressing mutant human TOR1A.
A short description of assay [3]: binders of probe aFGF2 on microarray, primary screen, stem cell growth factor project, biochemical, small-molecule microarray, fluorescence 635/667 (AID 1067).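 Also: measures binding of biotinylated aFGF2 protein to printed compounds on slides; z-score merges feature fluorescence and signal-to-noise across triplicate slides.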 The conditions noted are these: higher = more signal.
Assay [4] in a line: binders of probe aFGF10 on microarray, primary screen, stem cell growth factor project, biochemical, small-molecule microarray, fluorescence 635/667 (AID 1071).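 Also: score merges 667 nm spot intensity and signal to noise from triplicate slides.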 Conditions: higher = more signal.
For assay [5], the target named is Neurogenic locus notch homolog protein 2 (Homo sapiens) (UniProt Q04721). The assay is described as follows: Notch2 binders on small-molecule microarrays, primary screen, biochemical, small-molecule microarray, 635 nm fluorescence, stem cell growth factors (AID 1073). Conditions: Notch2 binding, higher = more signal.
Sequence of Neurogenic locus notch homolog protein 2 (Homo sapiens) (Q04721 whole entry, looked up, canonical isoform): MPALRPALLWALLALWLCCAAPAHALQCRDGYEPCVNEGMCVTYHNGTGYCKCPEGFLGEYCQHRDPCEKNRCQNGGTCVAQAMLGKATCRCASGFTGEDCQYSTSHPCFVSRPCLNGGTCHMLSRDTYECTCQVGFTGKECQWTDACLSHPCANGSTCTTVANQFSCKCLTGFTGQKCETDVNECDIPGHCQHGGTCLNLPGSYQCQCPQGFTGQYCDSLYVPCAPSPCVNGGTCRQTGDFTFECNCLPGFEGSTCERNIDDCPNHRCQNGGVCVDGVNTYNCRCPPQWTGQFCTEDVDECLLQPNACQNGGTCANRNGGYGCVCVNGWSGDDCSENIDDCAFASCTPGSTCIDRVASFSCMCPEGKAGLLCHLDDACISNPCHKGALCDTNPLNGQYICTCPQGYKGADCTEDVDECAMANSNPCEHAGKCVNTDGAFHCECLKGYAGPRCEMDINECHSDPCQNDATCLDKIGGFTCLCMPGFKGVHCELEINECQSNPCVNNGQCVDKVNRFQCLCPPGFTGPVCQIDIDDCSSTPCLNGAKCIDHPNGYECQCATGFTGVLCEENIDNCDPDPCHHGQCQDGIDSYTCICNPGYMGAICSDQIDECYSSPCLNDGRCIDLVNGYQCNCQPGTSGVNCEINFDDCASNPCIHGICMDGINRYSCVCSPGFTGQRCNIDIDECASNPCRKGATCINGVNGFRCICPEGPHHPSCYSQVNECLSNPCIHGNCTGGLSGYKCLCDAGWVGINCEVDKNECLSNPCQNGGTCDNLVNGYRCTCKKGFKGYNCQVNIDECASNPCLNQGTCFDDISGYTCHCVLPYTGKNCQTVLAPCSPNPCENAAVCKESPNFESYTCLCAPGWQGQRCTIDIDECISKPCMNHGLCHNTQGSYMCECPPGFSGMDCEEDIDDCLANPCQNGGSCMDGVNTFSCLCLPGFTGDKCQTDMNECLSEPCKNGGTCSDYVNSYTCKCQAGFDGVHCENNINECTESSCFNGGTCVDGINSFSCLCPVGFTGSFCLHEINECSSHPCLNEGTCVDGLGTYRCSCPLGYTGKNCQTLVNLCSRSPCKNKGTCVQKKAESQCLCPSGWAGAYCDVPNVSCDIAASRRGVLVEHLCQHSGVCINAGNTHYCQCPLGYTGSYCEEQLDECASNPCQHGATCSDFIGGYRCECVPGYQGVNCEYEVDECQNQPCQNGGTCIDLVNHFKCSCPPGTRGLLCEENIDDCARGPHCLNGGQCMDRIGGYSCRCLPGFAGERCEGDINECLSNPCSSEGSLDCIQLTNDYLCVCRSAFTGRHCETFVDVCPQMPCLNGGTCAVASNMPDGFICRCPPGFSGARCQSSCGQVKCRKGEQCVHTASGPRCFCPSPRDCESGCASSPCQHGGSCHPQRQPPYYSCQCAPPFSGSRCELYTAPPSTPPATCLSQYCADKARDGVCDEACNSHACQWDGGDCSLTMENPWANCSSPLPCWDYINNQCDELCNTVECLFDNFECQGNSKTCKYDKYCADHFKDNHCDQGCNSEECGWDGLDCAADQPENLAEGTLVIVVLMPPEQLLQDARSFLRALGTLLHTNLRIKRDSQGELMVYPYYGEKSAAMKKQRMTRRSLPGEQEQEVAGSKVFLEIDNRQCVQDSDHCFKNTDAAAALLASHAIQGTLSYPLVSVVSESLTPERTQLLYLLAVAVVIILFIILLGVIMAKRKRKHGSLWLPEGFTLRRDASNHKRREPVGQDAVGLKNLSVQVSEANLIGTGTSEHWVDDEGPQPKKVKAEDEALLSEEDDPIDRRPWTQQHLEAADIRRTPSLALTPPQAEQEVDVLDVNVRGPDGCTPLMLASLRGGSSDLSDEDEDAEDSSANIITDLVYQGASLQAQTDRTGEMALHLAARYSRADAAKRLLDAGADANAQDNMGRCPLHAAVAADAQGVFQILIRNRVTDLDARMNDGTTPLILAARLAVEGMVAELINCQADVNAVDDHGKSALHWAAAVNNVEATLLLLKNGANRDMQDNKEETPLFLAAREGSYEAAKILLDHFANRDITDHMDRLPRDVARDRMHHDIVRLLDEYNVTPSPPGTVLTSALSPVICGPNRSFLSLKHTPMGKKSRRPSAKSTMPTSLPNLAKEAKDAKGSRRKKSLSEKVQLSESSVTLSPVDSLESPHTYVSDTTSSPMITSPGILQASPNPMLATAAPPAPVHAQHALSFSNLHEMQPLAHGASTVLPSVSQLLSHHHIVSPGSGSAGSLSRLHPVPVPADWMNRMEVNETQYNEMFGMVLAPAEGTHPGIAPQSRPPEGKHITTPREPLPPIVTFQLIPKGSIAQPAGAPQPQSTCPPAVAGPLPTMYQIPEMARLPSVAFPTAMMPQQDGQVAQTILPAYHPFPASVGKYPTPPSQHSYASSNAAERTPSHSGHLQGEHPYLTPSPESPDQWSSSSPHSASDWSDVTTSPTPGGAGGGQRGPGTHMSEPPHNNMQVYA
The target of assay [6] is Pro-neuregulin-1, membrane-bound isoform (Homo sapiens) (UniProt Q02297). As to the kind of experiment: NRG1 binders on small-molecule microarrays, primary screen, psychiatric disease protein project, biochemical, small-molecule microarray, fluorescence 635/667 (AID 1075).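 Also: score combines 667 nm spot fluorescence with signal to noise.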 Conditions: NRG1 binding, 635 nm fluorescence, higher = more signal.
Sequence of Pro-neuregulin-1, membrane-bound isoform (Homo sapiens) (Q02297 whole entry, looked up, the tested form may be a part, canonical isoform): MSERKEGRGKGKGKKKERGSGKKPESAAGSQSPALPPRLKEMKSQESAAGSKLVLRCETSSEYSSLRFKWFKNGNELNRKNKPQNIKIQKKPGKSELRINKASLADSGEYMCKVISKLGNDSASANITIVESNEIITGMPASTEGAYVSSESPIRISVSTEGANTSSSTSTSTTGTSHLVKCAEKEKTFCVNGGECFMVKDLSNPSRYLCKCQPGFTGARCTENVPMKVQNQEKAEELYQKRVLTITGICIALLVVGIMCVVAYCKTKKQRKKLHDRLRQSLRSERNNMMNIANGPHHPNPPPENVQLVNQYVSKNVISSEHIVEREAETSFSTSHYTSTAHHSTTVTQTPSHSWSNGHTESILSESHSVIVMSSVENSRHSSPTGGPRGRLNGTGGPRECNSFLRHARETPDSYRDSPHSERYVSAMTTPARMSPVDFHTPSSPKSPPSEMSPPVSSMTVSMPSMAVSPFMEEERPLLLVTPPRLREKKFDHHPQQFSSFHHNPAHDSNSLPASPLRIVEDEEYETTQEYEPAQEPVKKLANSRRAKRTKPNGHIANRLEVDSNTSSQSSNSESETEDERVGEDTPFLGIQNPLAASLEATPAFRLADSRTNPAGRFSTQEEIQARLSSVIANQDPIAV
The test system of assay [7] is Neuregulin-1 EGF-like domain. The assay is described as follows: binders of neuregulin-1 EGF-like domain, primary screen, biochemical, small-molecule microarray, 635 nm fluorescence (AID 1081).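 Also: binding of the protein to compounds printed on small-molecule microarray slides.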 Conditions: small-molecule microarray binding, higher = more signal.
A short description of assay [8]: FRG1 promoter luciferase signal modulators, primary screen, FRG1 inhibition for FSHD, cell-based, C2C12 myotubes, firefly/Renilla luciferase, luminescence (AID 1084). The conditions noted are these: higher = more signal, called active from +8 up or from −8 down.
A short description of assay [9]: binders of probe aFST on microarray, primary screen, stem cell growth factor project, biochemical, small-molecule microarray, fluorescence 635/667 (AID 1086).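 Also: score merges 667 nm fluorescence with signal-to-noise of each printed compound spot.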 The conditions noted are these: higher = more signal.
The nature of assay [10]: binders of probe aHhip on microarray, primary screen, stem cell growth factor project, biochemical, small-molecule microarray, fluorescence 635/667 (AID 1087).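 Also: score merges spot fluorescence at 667nm with spot signal to noise ratio.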 The conditions noted are these: higher = more signal.
Assay [11] has as its system PRMT1 (protein arginine N-methyltransferase 1). As to the kind of experiment: PRMT1 binders on small-molecule microarrays, primary screen, biochemical, small-molecule microarray, 635 nm fluorescence (AID 1088).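 Also: binding of Prmt1 protein to compounds spotted on small-molecule microarray slides.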 Conditions: small-molecule microarray binding, higher = more signal.
Assay [12] can be described thus: yeast growth modulation, basal conditions, primary screen, YJM789 clinical isolate, OD600, 24 h (AID 1089).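 Also: growth of clinical yeast isolate S. cerevisiae YJM 789 seeded 1000 cells per well; test concentration not given here.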 The conditions noted are these: S. cerevisiae YJM789 growth, higher = more signal, called active from +8 up or from −8 down.
A short description of assay [13]: fission yeast growth modulation, primary screen, strain 972, OD600, 24 h, no modulator (AID 1090).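 Also: basal condition with compound alone and no growth modifier present; test concentration not given here.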 Conditions: S. pombe 972 growth, higher = more signal, called active from +8 up or from −8 down.
Assay [14] is described as follows: S. cerevisiae growth modulation with rapamycin, primary screen, strain BY4716, OD600, 96 h (AID 1091). Also: test concentration not given here. The conditions noted are these: higher = more signal, called active from +8 up or from −8 down.
The target of assay [15] is Torsin-1A-interacting protein 2 (Homo sapiens) (UniProt Q8NFQ8). As to the kind of experiment: LULL1 binders on small-molecule microarray, primary screen, cell lysate, human LULL1 lysate, 635/667 nm fluorescence (AID 1092).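 Also: probe is lysate of COS7 cells overexpressing human LULL1; score merges per-feature 667 nm fluorescence with signal-to-noise.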 The conditions noted are these: hLULL1 lysate binding, 635 nm fluorescence, higher = more signal.
Sequence of Torsin-1A-interacting protein 2 (Homo sapiens) (Q8NFQ8 whole entry, looked up): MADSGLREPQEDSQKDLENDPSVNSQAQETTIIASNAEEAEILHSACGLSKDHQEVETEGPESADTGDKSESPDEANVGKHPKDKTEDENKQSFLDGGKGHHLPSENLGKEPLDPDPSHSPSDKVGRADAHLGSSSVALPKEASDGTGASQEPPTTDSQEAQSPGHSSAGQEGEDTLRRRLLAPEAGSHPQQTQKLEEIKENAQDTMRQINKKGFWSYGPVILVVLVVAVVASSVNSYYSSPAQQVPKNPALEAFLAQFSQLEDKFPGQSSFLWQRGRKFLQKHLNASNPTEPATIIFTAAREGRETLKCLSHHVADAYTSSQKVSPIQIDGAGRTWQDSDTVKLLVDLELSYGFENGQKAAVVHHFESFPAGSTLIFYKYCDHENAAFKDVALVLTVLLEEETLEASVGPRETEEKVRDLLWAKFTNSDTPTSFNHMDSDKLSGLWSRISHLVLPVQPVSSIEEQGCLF
Assay [16] can be described thus: E. coli growth modulation, two-sided OD650, primary screen, E. coli filamentation project, strain DRC41, 24 h (AID 1093).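 Also: MC1000 strain lacking acrAB efflux and sulA so SOS filamentation is blocked; test concentration not given here.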 Conditions: OD650, 24 h, higher = more signal, called active from +8 up or from −8 down.
The nature of assay [17]: small-molecule microarray binders of probe aLefty2, primary screen, biochemical, biotinylated probe, 635/667 nm fluorescence (AID 1094).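 Also: score merges spot fluorescence near 667 nm with spot signal-to-noise ratio.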 The conditions noted are these: higher = more signal.
In assay [18] the test system is Noggin (protein binding on small-molecule microarray). The assay is described as follows: Noggin binders on small-molecule microarray, primary screen, biochemical, 635/667 nm fluorescence (AID 1095).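 Also: score merges 667 nm feature fluorescence with signal to noise over triplicate slides.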 The conditions noted are these: 635 nm fluorescence, higher = more signal.
Assay [19] concerns the target Neurogenic locus notch homolog protein 3 (Homo sapiens) (UniProt Q9UM47). The assay is described as follows: NOTCH3 binders on small-molecule microarray, primary screen, biochemical, 635/667 nm fluorescence (AID 1096). The conditions noted are these: NOTCH3 binding, 635 nm fluorescence, higher = more signal.
Assay [20] is described as follows: small-molecule microarray binders of probe aEGFR, primary screen, biochemical, biotinylated probe, 635/667 nm fluorescence (AID 1097).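 Also: probe is a biotinylated anti-EGFR antibody binding compounds printed on slides; score combines fluorescence near 667 nm and signal to noise of each spot.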 The conditions noted are these: higher = more signal.

Calls of active or inactive are those of the source.

For `CCN(CC)c1ccc(N2CC=CC34O[C@@H]5/C=C\CCCOC(=O)C5[C@H]3C(=O)N(CCCCCCO)[C@@H]4C2=O)cc1` (stereo not given in full), the composite z-score in assay [1] is 0.272; in assay [2], -0.305; in assay [3] it was -0.119; in assay [4], -0.964; in [5] it was -0.946; in assay [6], 1.63. Moreover, the composite z-score was 0.709 in [7]; -0.958 in [9]; -0.271 in assay [10]; 0.529 in assay [11]; 3.35 in assay [15]; -0.162 in assay [17]. Moreover, the composite z-score is -0.885 in assay [18], -0.122 in assay [19] and -0.197 in [20]. The z-score in [8] is -0.489 (inactive); in assay [12], -2.29 (inactive); in assay [13], -0.737 (inactive); in [14], -0.64 (inactive); in [16] it was 1.27 (inactive).
Consider `C[C@@]1([C@@H](NC(=O)c2cccs2)c2ccc(-c3ccccc3)cc2)C[C@H]1C1CCCCC1`, for which the composite z-score in assay [1] was -0.11; in assay [2], -1.29; in assay [3], -0.428; in [4] it was -0.376; in [5], -0.41; in [6], 0.783. For the same compound, the composite z-score in assay [7] is -0.253; in assay [9], -0.232; in assay [10], -0.523; in [11], -1.61; in assay [15] it was 2.95; in assay [17], -0.288. Moreover, the composite z-score in assay [18] is -0.786; in [19] it was -1.31; in assay [20], -0.239. Also, the z-score is 2.66 (inactive) in assay [8]; 1.53 (inactive) in [12]; -0.584 (inactive) in assay [13]; -0.578 (inactive) in assay [14]; -0.474 (inactive) in assay [16].
As to `COCCOC(=O)N1C(=O)[C@@]2(c3cc(C#CCNC(N)=O)ccc31)[C@H](c1ccc(OCCO)cc1)N1[C@H](c3ccccc3)[C@H](c3ccccc3)OC(=O)[C@H]1[C@@H]2C(=O)N1CCN(c2ncccn2)CC1`, the composite z-score in [1] is 0.496; in assay [2], 0.287; in assay [3], -0.0478; in [4], 0.748; in [5], 1.04; in assay [6], 0.37. The composite z-score in assay [7] was 0.482; in assay [9], 0.974; in [10], -0.173; in assay [11], 1.43; in assay [15] it was 2.1; in assay [17], 0.456. The composite z-score in [18] was 1.35; in [19], 1.1; in assay [20], -0.0424. The z-score in assay [8] was -0.0699 (inactive); in assay [12] it was 1.22 (inactive); in [13], 0.423 (inactive); in assay [14], 4.72 (inactive); in assay [16], 0.338 (inactive).
Consider `[N-]=[N+]=NCc1ccccc1[C@H]1OC(c2ccc(OCCCO)cc2)=N[C@@]1(Cc1ccccc1N=[N+]=[N-])C(=O)N1CCCCC1`, for which the composite z-score in assay [1] worked out at 0.398; in assay [2], 0.221; in assay [3], 0.141; in [4] it was 0.263; in [5], 1.32; in [6], 1.32. The composite z-score in [7] is 1.04; in assay [9], 1.41; in assay [10], -0.199; in assay [11] it was 1.53; in [15], 3.44; in [17] it was 0.352. In addition, the composite z-score in assay [18] was found to be 0.667; in assay [19] it was 1.12; in [20] it was 0.23. In addition, the z-score was -1.6 (inactive) in assay [8]; 0.401 (inactive) in assay [12]; 0.763 (inactive) in [13]; 2.23 (inactive) in assay [14]; 0.203 (inactive) in assay [16].
`CC(C)(C)OC(=O)CC[C@@]1(C(=O)N2CCCCC2)N=C(c2ccc(OCCCO)cc2)O[C@@H]1c1ccccc1N=[N+]=[N-]`: the composite z-score in assay [1] is 0.358; in [2], 0.805; in assay [3], 0.147; in [4] it was 1.03; in assay [5], 1.66; in assay [6], 1.89. Also, the composite z-score in assay [7] was 1.41; in [9], 1.34; in assay [10], -0.0237; in [11], 1.53; in assay [15] it was 3.49; in [17] it was 0.253. Moreover, the figures for the composite z-score in assay [18], in assay [19] and in [20] were 0.369, 1.03 and 0.208, respectively. The z-score in assay [8] is -1.88 (inactive); in assay [12] it was -0.336 (inactive); in [13] it was -0.029 (inactive); in [14], -0.183 (inactive); in assay [16], 1.11 (inactive).

These data come from PubChem BioAssay.
